# Source: PubChem BioAssay AID886 (National Center for Advancing Translational Sciences (NCATS), 2007)
# “And” between values parts separate entries of the source, which are not always exact repeats. Identical values can stand only once. Out of some 73,000 compounds screened, about 2,500 (3.4%) were called active. Where a call stands in place of a potency, no number is given. Another 7% or so got no clear call; they are omitted. Calls follow the shape of the dose curve; as a rule, active = well fitted inhibition curve with a large enough effect; inconclusive = small, poorly fitted or top-dose-only effect; inactive = no such curve, though single readings can be large or run the other way. Only a selection was taken, and actives are over-represented in it overall. A structure can be active in one record and inactive in another.
# Molecular target: 3-hydroxyacyl-CoA dehydrogenase type-2 (Homo sapiens) (UniProt Q99714)
# Assay: qHTS Assay for Inhibitors of HADH2 (Hydroxyacyl-Coenzyme A Dehydrogenase, Type II); also: nearly all actives have a fitted effect of over 60% in size
# Settings: recombinant HADH2, NADH fluorescence, beta-hydroxybutyryl-CoA; series mostly up to 57.1 µM
# Excerpt: Assay Overview: NIH Molecular Libraries Screening Centers Network [MLSCN] NIH Chemical Genomics Center [NCGC] Structural Genomics Consortium [SGC] Grant Number: None HADH2: Hydroxyacyl-Coenzyme A dehydrogenase, type II, was supplied by researchers at the Structural Genomics Consortium, Oxford University lab (PI Udo Oppermann). The mitochondrial enzyme 17-hydroxysteroid dehydrogenase type 10 (HSD17-10) previously classified as type II hydroxyacyl-CoA dehydrogenase (HADH2) catalyzes the NAD+ dependent oxidation of a variety of substrates including acyl-CoAs, androgens and neurosteroids as well as bile acids(Shafqat N, Marschall HU, Filling C, et al. Biochemical Journal. 2003;376(Pt 1):49-60). The role in neurodegeneration by binding to amyloid-peptide led to its identification (Oppermann UC, et al FEBS Letters. 1999;451(3):238-242 and Yan SD, et al. Nature. 1997;389(6652):689-695), and mutations in its gene appear to be causative for 2-methyl-3-hydroxybutyryl-CoA dehydrogenase deficiency (Ofman R, et al. American Journal of Human Genetics. 2003;72(5):1300-1307). The enzyme was produced by E.coli fermentation as His-tagged recombinant for the purpose of X-ray structure determination, and had been mass-spectrometry characterized. Inhibition of HADH2 activity was screened by utilizing beta-hydroxybutyryl coenzyme A as an electron donor and NAD+ as an electron acceptor/cofactor. An increase in the fluorescence intensity due to conversion of NAD+ to NADH was used to measure the enzyme activity.
# Assay Protocol: Buffer: 100 mM Tris-HCl pH 9.0, containing 0.01 % Tween-20. Reagents/Controls: Buffer in columns 3 and 4 as negative control (no enzyme). Substrate/cofactor solution: 1 mM NAD+ and 90 uM beta-hydroxybutyryl coenzyme A (Sigma-Aldrich, St. Louis, MO) final concentrations dispensed throughout the plate. Enzyme: 20 nM HADH2 final concentration in columns 1, 2, 5-48. Column 1 is neutral (100% activity). Column 2 contained titration of apomorphine (Sigma-Aldrich, A 4393, PubChem CID 2215, top concentration 500 uM, then 1:2 dilution in duplicate) Assay Steps: Three uL of enzyme were dispensed to 1536-well Greiner black solid bottom plates. Compounds and controls (23 nL) were transferred via Kalypsys PinTool. The plates were incubated for 15 min at room temperature, and then 1 uL of substrate/cofactor solution was added to start the reaction. The plates were immediately transferred to and read every 30 seconds for 4 min on ViewLux High-throughput CCD imager (Perkin-Elmer) using 360 nm excitation and 450 nm emission fluorescence protocol. The fluorescence intensity difference between the last and the first time points was used to compute reaction progress.
# Potency is read from the fitted curve at half-maximal effect.
# Sequence of 3-hydroxyacyl-CoA dehydrogenase type-2 (Homo sapiens) (Q99714 whole entry, looked up): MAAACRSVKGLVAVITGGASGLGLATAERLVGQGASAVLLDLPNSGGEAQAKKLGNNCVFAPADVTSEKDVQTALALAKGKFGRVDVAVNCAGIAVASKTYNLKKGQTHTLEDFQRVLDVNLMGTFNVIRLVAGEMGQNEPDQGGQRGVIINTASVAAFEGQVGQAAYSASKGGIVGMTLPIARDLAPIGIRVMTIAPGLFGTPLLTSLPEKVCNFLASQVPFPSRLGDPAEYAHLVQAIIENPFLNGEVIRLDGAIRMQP
# Sequence of 3-hydroxyacyl-CoA dehydrogenase type-2 (Homo sapiens) (Q99714 whole entry, looked up): as above
Structure (SMILES),Potency,"activity change, negative = inhibition"
COc1ccc2nccc(C(=O)O)c2c1,inactive,
COc1ccc(N2CCN(C3CC(=O)N(c4ccc5c(c4)OCCO5)C3=O)CC2)cc1 (stereo unspecified),inactive,
COc1ccc(-n2c(C)cc(C(=O)CSc3nnc(-c4cccs4)o3)c2C)cc1,inactive,
CC(=O)Oc1cccc(N2C(=O)CC(Nc3ccc(N4CCOCC4)cc3)C2=O)c1 (stereo unspecified),15.8 µM (active),
O=c1c(-c2ccc(F)cc2)nc2cncnc2n1-c1ccccc1,inactive,
Cc1cc2c(cc1C)NC1=C(N2)O[C@H](c2c[nH]c3ccc(COc4ccccc4)cc23)C1=O,,0.634% [at 11.4 µM] (inactive)
COC(=O)[C@H]1C[C@@H]1[C@H](NC(=O)Oc1ccc(F)cc1)c1ccccc1,inactive,
NC(=O)CSC1=Nc2ccccc2C2=NC(CCC(=O)NCc3ccc(F)cc3)C(=O)N12 (stereo unspecified),31.6 µM (active),
COc1ccc(C(=O)Nc2nncs2)c(OC)c1,inactive,
CC(C)NC(=O)N1CC[C@@]2(CCCN(C(=O)c3cccn3C)C2)C1,inactive,
C1CCC2OC2C1 (stereo unspecified),inactive,
CC1=C(C(=O)OCc2ccccc2)C(c2ccc(C(F)(F)F)cc2)NC(=O)N1CCCCCC(=O)O (stereo unspecified),inactive,
O=C(O)c1c(Br)c(Br)c(Br)c(Br)c1C1c2ccc(O)cc2Oc2cc(O)ccc21,1.58 µM (active),
COC(=O)[C@@]1(Cc2ccccc2)[C@H]2c3cc(C(=O)N(C)C)n(CCSCCO)c3C[C@H]2CN1C(=O)c1ccccc1,inactive,
C#CCCCCCCCCCCCCCCCC(=O)O,inactive,
Cc1ccc2oc(=O)ccc2c1,inactive,
COc1ccccc1N1CCN(CCN2C(=O)c3ccccc3C(C)(C)C2=O)CC1,inactive,
CN(C)c1ncc2nc(-c3ccc(F)cc3)c(=O)n(Cc3ccc(F)cc3)c2n1,inactive,
CC(Sc1nc2ccccc2c(=O)n1Cc1ccco1)C(=O)c1ccccc1 (stereo unspecified),inactive,
CO[C@H]1COC(=O)[C@H](Cc2ccccc2)NC(=O)C/C=C\[C@@H](C)[C@H](OC)COC(=O)C/C=C\[C@@H]1C,,2.71% [at 11.4 µM] (inactive)
Cc1ccc2nc(CC(=O)c3ccc4ccccc4c3)c(=O)[nH]c2c1,,11.5% [at 11.4 µM] (inactive)
N#C/C(=C\c1ccc(O)c(O)c1)C(=O)NCc1ccccc1,inactive and 15.8 µM (active),
COCCCn1c2nc3ccccc3nc2c2c(=O)n(Cc3ccc(Cl)cc3)c(C)nc21,inactive,
C[C@@H]1C[C@H]2[C@@H]3C[C@H](F)C4=CC(=O)C=C[C@@]4(C)[C@]3(F)[C@H](O)C[C@]2(C)[C@@]1(O)C(=O)CO,inactive,
N#Cc1ccccc1-n1c(N)c(C(=O)N2CCCC2)sc1=S,2.51 µM (active),
Cc1cc(C)cc(N)c1,inactive,

Structure (SMILES),Potency,"activity change, negative = inhibition"
COC(=O)[C@@H]1[C@H]2C[C@H]3c4[nH]c5cc(OC)ccc5c4CCN3C[C@@H]2C[C@@H](OC(=O)c2cc(OC)c(OC)c(OC)c2)[C@@H]1OC,inactive,
O=S(=O)(O)c1ccc(O)c2ncccc12.O=S(=O)(O)c1ccc(O)c2ncccc12.[Zn],,-19.7% [at 11.4 µM] (inactive)
COCC(=O)N1CCC2(CCCN(c3ccccc3)C2)CC1,inactive,
c1ccc(Oc2ccccc2)cc1,inactive,
CCCc1nc2ccccc2c(=O)n1/N=C/c1ccc(O)c(O)c1,inactive,
Cc1ccc(Br)cc1,inactive,
Cc1csc(NC(=O)CN2CCCCCC2)n1,inactive,
COc1ccccc1CNc1nc(-c2c(C)noc2C)nc2ccccc12,inactive,
CC(C)[C@@H](CC(=O)N[C@@H]1CCNC[C@H]1C(=O)N[C@H](CC(=O)N[C@@H](CCC(=O)O)CC(=O)O)Cc1ccccc1)NC(=O)C[C@H](CO)NC(=O)[C@@H]1CNCC[C@H]1N,inactive,
CC(=O)Nc1ccc(-c2cn3cccnc3n2)cc1,15.8 µM (active),
CC(=O)OCC1OC(C#CCCCc2ccccc2)C=CC1OC(C)=O (stereo unspecified),,-21.4% [at 11.4 µM] (inactive) and -18.3% [at 11.4 µM] (inactive)
c1ccc2[nH]c(NCCN3CCOCC3)nc2c1,inactive,
COc1c(C)c2c(c(O)c1C/C=C(\C)CCC(=O)O)C(=O)OC2,inactive,
O=C(CSC1=Nc2ccccc2C2=NC(c3ccccc3)C(=O)N12)NCC1CCCO1 (stereo unspecified),31.6 µM (active),
O=C(Nc1cc(N2CCOCC2)ncn1)NC1(C(F)(F)F)Oc2ccc(Cl)cc2O1 (stereo unspecified),3.16 µM (active),
CCc1ccc(NC(=O)CSc2nc3ccccc3c(=O)n2CCN2CCOCC2)cc1,inactive,
c1cncc(CNc2ccnc(-c3ccc4c(c3)OCO4)n2)c1,25.1 µM (active),
O=C(O)CC(C(=O)O)C(CC(=O)O)C(=O)O (stereo unspecified),inactive,
Cc1nc2cnc(N3CCNCC3)nc2n(CCc2ccccc2)c1=O,inactive,
O=C(CCOc1ccccc1)NCc1ccccc1,inactive,
Oc1c(Cl)cc(Cl)c(Cl)c1Cc1c(O)c(Cl)cc(Cl)c1Cl,7.94 µM (active),
CCCC[C@H]1C(=O)N(c2ccccc2)N(c2ccc(O)cc2)C1=O,inactive,
CS(=O)(=O)N1CCC2(CCN(c3ccncc3)CC2)CC1,inactive,
CCN1C(=O)/C(=C\N2CCN(c3ccccc3)CC2)SC1=S,inactive,
COc1ccc(CNC(=O)c2cc3c(=O)n4ccccc4nc3n(CC3CCCO3)c2=N)cc1 (stereo unspecified),inactive,
Cc1ccc(OCC(=O)Nc2ccc(-c3nnc(-c4ccco4)o3)cc2)cc1,inactive,

Structure (SMILES),Potency,"activity change, negative = inhibition"
Cc1cccc(NC(=O)CSc2nc3c(c(=O)[nH]2)CCC3)c1C,inactive,
Cn1c(=O)c2c(nc(CN3CCOCC3)n2Cc2ccccc2)n(C)c1=O,inactive,
O=C1[C@H]2[C@H]3[C@H](O)[C@H](O)C/C(=N/OCc4ccccc4)[C@H]3CC[C@@H]2C(=O)N1Cc1ccccc1,,-3.88% [at 11.4 µM] (inactive)
c1ccc2sc(SCCSc3nc4ccccc4s3)nc2c1,,16.5% [at 11.4 µM] (inactive)
CCc1c(C)nc2cc(-c3cccs3)[nH]n2c1=O,39.8 µM (active),
O=C(NCCc1ccc(Cl)cc1)C1CC(=O)N(C2CCCCC2)C1 (stereo unspecified),inactive,
COc1ccc(C(=O)N2CCC[C@@]3(CCN(C(=O)NC(C)C)C3)C2)cc1,inactive,
Cc1ccc(-n2c(N)c(C(=O)N3CCOCC3)sc2=S)c(C)c1,3.16 µM (active),
Cc1ccc(S(=O)(=O)c2c(N)n(C)c3nc4ccccc4nc23)cc1,31.6 µM (active),
O=C(c1ccco1)N1CCC2(CC1)CN(c1ncccn1)C2,inactive,
CCCCCCCCCCCC(=O)O,inactive,
CCOC(=O)CCc1c(C)c2ccc(OCc3nn[nH]n3)c(C)c2oc1=O,25.1 µM (active),
c1n[nH]c(NCc2ccc3c(c2)OCO3)n1,inactive,
CC(C)C[C@@H](CC(=O)N[C@@H](CCC(=O)O)CC(=O)O)NC(=O)[C@@H]1CCCC[C@H]1NC(=O)C[C@@H](NC(=O)C[C@H](CO)NC(=O)[C@@H]1CCCC[C@H]1N)C(C)C,inactive,
N#Cc1cccc(-c2nc3cnc(N4CCNCC4)nc3n(C3CC3)c2=O)c1,inactive,
COc1ccc(-n2ncc3c(N4CCc5ccccc54)ncnc32)cc1,31.6 µM (active),
O=c1[nH]c(=O)c2nc3ccccc3nc2[nH]1,inactive,
COCCn1nnnc1C(c1cc2ccc(OC)cc2[nH]c1=O)N1CCc2ccccc2C1 (stereo unspecified),inactive,
COc1ccc(CC(=O)Nc2ccc(-c3nnc(-c4ccc(C)cc4)o3)cc2)cc1,0.251 µM (active),
CC(C)=CCC/C(C)=C/CO/N=C1/C[C@@H](O)[C@@H](O)[C@@H]2[C@@H]3C(=O)N(C(C)(C)C)C(=O)[C@H]3CC[C@H]12,,2.13% [at 11.4 µM] (inactive)
c1ccc2nc(C3=NCCN3)cnc2c1,inactive,
O=C(NCc1ccccn1)c1ccc2nc(-c3ccco3)c(-c3ccco3)nc2c1,5.01 µM (active),
Cc1cc(C)c2c(n1)nn1c(-n3ccnc3)cc(C)nc21,inactive,
COC(=O)c1cnn2c(C(F)(F)F)cc(-c3ccco3)nc12,31.6 µM (active),
c1cnn(-c2cc(N3CCOCC3)ncn2)c1,inactive,
COc1ccc(C(=O)n2nc(-c3ccc(Cl)cc3)nc2N)cc1OC,inactive,

Structure (SMILES),Potency,"activity change, negative = inhibition"
COc1ccc(/C=C/NC(=O)c2ccc(OC)cc2)cc1,,-13.3% [at 11.4 µM] (inactive)
COc1ccc(-c2n[nH]c(C)c2-c2ccc(OC)c(OC)c2)c(O)c1,inactive,
CN1CCN(c2ncc3nc(-c4ccc(Cl)cc4)c(=O)n(-c4ccccc4)c3n2)CC1,inactive,
COc1ccc(-c2nc3cnc(Oc4ccccc4)nc3n(Cc3cccs3)c2=O)cc1,inactive,
Cc1cc(N2CCCCC2)nc2ccc(Cc3ccc4nc(N5CCCCC5)cc(C)c4c3)cc12,,1.3% [at 11.4 µM] (inactive)
O=C(O)C1=CCCN(CCON=C(c2ccccc2)c2ccccc2)C1,inactive,
COC(=O)c1ccccc1NC(=O)c1ccccc1NS(C)(=O)=O,inactive,
Cc1cccn2c(=O)c3cc(C(=O)N4COCC4(C)C)n(C)c3nc12,25.1 µM (active),
O=C(O)[C@@H](S)[C@H](S)C(=O)O,1 µM (active),
O=C(NCc1ccc2c(c1)OCO2)c1ccc2c(c1)C(=O)N(CC1CCCO1)C2=O (stereo unspecified),inactive,
COc1ccc(CCn2c(=N)c(C(=O)NCc3ccco3)cc3c(=O)n4cccc(C)c4nc32)cc1,inactive,
Cc1cc2nc3c(=O)[nH]c(=O)nc-3n(C[C@H](O)[C@H](O)[C@H](O)CO)c2cc1C,inactive,
O=c1c(-c2cc(F)cc(F)c2)nc2cnc(Oc3ccccc3)nc2n1C[C@H]1CCCO1,inactive,
COC(=O)C(C(=O)OC)[C@@H]1CCCC(=O)C1,,12% [at 11.4 µM] (inactive)
Cc1cccn2c(=O)c3cc(C(=O)NCc4ccccn4)n(C)c3nc12,inactive,
c1ccc(Nc2nc(-c3ccncc3)cs2)nc1,inactive,
C[C@@H]1CC[C@H]2[C@H](C)[C@H]3[C@H](C[C@H]4[C@@H]5CC=C6C[C@@H](O)CC[C@@]6(C)[C@@H]5C[C@@H](O)[C@]34C)N2C1,,-8.91% [at 11.4 µM] (inactive)
COc1ccccc1-c1nc(NCc2cccs2)c2ccccc2n1,inactive,
O=C(c1ccncc1)N1CCC2(CCN(Cc3cc(C(F)(F)F)cc(C(F)(F)F)c3)CC2)CC1,inactive,
CCOC(=O)c1[nH]c2ccc(OC)cc2c1NC(=O)N1CCOCC1,25.1 µM (active),
c1ccc2c(Nc3ccncc3)nc(-c3ccc4c(c3)OCO4)nc2c1,25.1 µM (active),
COc1ccc(CCn2c(-c3ccco3)nc3nc4ccccc4nc32)cc1OC,inactive,
Oc1ccc(-c2csc(Nc3cccnc3)n2)cc1,inactive,
